AMA1-RON2 inh = qHTS for Inhibitors of AMA1-RON; Towards Development of Antimalarial Drug Lead: Primary Screen; 0.2% of 360,000 active; AID 720542, 2013; AlphaScreen AMA1-biotinylated RON2 peptide binding; Potency, µM (series often up to 58.2 µM), for the others: at the highest dose activity change, negative = inhibition, most hits filed as inhibitors; Plasmodium falciparum AMA1 (3D7) - RON2 peptide interaction;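 also: 0% = vehicle wells and -100% = peptide control; nearly all actives have a fitted effect of over 45% in size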
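AMA1 (3D7) with his tag at 25 nM final met compounds first, then biotinylated RON2 peptide at 25 nM; detection used donor plus acceptor beads, 10 µg/mL apiece, read by AlphaScreen after 30 min at room temperature.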
RE007 growth inh = qHTS Assay for Inhibitors of the HIV-1 protein Vpr; S. pombe RE007 Vpr strain, BacTiter-Glo ATP luminescence, 24 h; 0.21% of 360,000 active; Potency, µM (highest dose often 92.2 µM), for inactives: top-dose activity change, negative = less growth, hits mostly inhibitors; active = well fitted falling curve with a large enough effect; inconclusive = small, poorly fitted or top-dose-only effect; inactive = no such curve, though single readings can be large or run the other way; also: nearly all actives have a fitted effect of over 50% in size
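Fission yeast RE007 carrying one integrated HIV-1 vpr copy, seeded at OD 0.01 in PMG+AL medium with 23 nL pinned compound. Grown 24 h at 30 degrees; viability read by BacTiter-Glo luminescence after 5 min.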
AmpC inh no detg = qHTS Inhibitors of AmpC Beta-Lactamase (assay without detergent) | AID 485341, 2010 | AmpC nitrocefin hydrolysis, absorbance 480 nm, 0.0001% Triton | Potency, µM (top dose mostly 57.1 µM), for inactives: top-dose activity change, negative = inhibition, actives largely listed as inhibitors | 0.52% of 330,000 active | P00811;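 also: plate controls were no compound for no effect and no enzyme for full effect; nearly all actives have a fitted effect of over 20% in size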
Target sequence (P00811 whole entry, looked up): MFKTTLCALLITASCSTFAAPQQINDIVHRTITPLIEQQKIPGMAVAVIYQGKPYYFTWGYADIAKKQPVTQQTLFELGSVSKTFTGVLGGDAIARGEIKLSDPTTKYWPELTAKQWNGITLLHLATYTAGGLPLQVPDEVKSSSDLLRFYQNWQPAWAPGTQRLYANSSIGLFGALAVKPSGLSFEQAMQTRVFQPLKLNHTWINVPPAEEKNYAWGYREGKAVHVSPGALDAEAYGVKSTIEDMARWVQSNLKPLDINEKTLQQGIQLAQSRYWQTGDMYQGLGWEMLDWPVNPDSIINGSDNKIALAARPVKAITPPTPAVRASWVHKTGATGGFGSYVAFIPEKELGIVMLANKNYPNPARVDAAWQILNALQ
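20 mM phosphate pH 7.0 + 0.01% (detergent screen) or 0.0001% Triton X-100; 5.3 nM AmpC reagent; cpd preinc 15 min RT; nitrocefin (800 uM stock) to start; A480 q20 s × 4 min; Activity was normalised to no-enzyme and no-compound control wells.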
AmpC detergent = qHTS Inhibitors of AmpC Beta-Lactamase (assay with detergent). 0.041% of 370,000 active. P00811. Potency, µM (series often up to 114 µM), inactives show at the top dose activity change, negative = inhibition, most hits filed as inhibitors. AmpC hydrolysis of nitrocefin, absorbance 480 nm, 0.01% Triton;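 also: 0% = no-compound wells and -100% = no-enzyme wells; nearly all actives have a fitted effect of over 25% in size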
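AmpC (5.3 nM in the dispensed reagent) in 20 mM phosphate pH 7.0 with 0.01% (detergent screen) or 0.0001% Triton X-100 was preincubated with compounds for 15 min at room temperature. Nitrocefin was then added from an 800 uM solution, and hydrolysis was followed at 480 nm.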
Numbers without * were called inactive; ? = inconclusive; · = not tested or not shown; [ ] = another dose, or the depositor's remark. Shown are actives, neighbours in structure and some others; about 0.79% of the full set was active somewhere. Unless noted, calls follow the shape of the dose curve; as a rule, active = well fitted curve in the direction sought with a large enough effect; inconclusive = small, poorly fitted or top-dose-only effect, or another doubt; inactive = no such curve, though single readings can be large; an effect the other way counts as inactive or inconclusive. Unless noted, % is scaled to controls: 0 for no effect and ±100 for the full control effect; potency is read from the fitted curve at half-maximal effect.

SMILES | AMA1-RON2 inh | RE007 growth inh | AmpC inh no detg | AmpC detergent
COc1ccc(-c2nc3ccccc3c(=O)n2CCN2CCOCC2)cc1 | -6% | 8% | -3% | -14%
CC(C)CNS(=O)(=O)c1ccc(CCC(=O)N2CCOCC2)cc1 | -10% | -5% | 0.22µM* | 4%
Cn1c(SCc2ccc(F)cc2)nc2ccc(C(=O)NCc3ccccc3)cc21 | · | · | · | 14%
Oc1ccc(Nc2nc(-c3ccccc3)nc3ccccc23)cc1 | -10% | -14% | 18µM* | -6%
COc1cccc2c(=O)n(CC(=O)Nc3ccc(F)cc3F)ccc12 | 0% | 3% | 25µM* | ?
CCOC(=O)C1=C(Cc2ccc(Cl)cc2)C(=O)c2ccccc2C1=O | ? | 35µM* | -45% | -15%
Cc1ccc(NC(=O)c2ccc([N+](=O)[O-])o2)c(C)c1 | 4% | -27% | -17% | 10%
O=C(Nc1cc(F)ccc1F)c1ccc(CN2CC(=O)N3CCCCC3C2=O)cc1 (configuration not stated) | · | · | · | 21%
C/C(=N\Nc1nc(-c2ccc(C)cc2C)cs1)c1cc2ccccc2oc1=O | 43% | 6% | 20µM* | ?
CCCN1C(=O)c2cc(C(=O)Nc3ccc(OC)cc3OC)ccc2C1Nc1ccc(OC)cc1OC (configuration not stated) | 14µM* | -15% | 156% | 0%
O=[N+]([O-])c1ccccc1/C=N/N1CCN(Cc2ccccc2)CC1 | 28µM* | -15% | 0% | -10%
Cc1ccn2cc(-c3ccc(O)c(O)c3)nc2c1 | 2.5µM* | · | -15% | -1%
O=S(=O)(c1ccccc1)N1CCN(S(=O)(=O)c2ccc(F)cc2)CC1 | -2% | 5% | -18% | -21%
CCCN(CCC)C(=O)CSc1nnc2cc(C)c3cc(C)cc(C)c3n12 | · | · | · | 20%
CCCCNC(=O)c1ccc2c(c1)N(CC)C(=O)c1ccccc1S2(=O)=O | -2% | -10% | 45µM* | ?
COC(=O)c1ccc(NC(=O)CC2C(=O)N(c3ccccc3)C(=O)N2C2CCCC2)cc1 (configuration not stated) | · | · | · | -2%
O=C(Nc1nc(-c2ccc(Cl)cc2)cs1)C1=COCCO1 | -9% | ? | -13% | ?
CCSC(=O)CCCCCCCCCCCO | 33% | 3.2µM* | 30% | -3%
CCOC(=O)c1ccc(-n2c(C)ccc2C)cc1 | -10% | 3% | -21% | 0%
CCN1CCN(CCCNC(=O)Cn2c(-c3cccs3)cc3cc(F)ccc32)CC1 | · | · | · | -8%
Clc1cccc(N2CCN(Cc3nc(-c4ccccc4)no3)CC2)c1 | -10% | -8% | 10µM* | ?
O=C(NCc1ccc(Cl)cc1)c1cnc2sc(N3CCCC3)nn2c1=O | · | · | · | 13%
Cc1cc(-n2c(C)nc3ccccc3c2=O)ccc1NC(=O)c1cccc([N+](=O)[O-])c1C | · | · | · | 2%
O=C(Oc1ccccc1)c1cccnc1Oc1ccccc1 | 16% | -10% | -40% | 40µM*
COc1ccccc1N1CCN(C(=O)c2cc(C3CC3)on2)CC1 | -10% | 16% | 20µM* | ?
SMILES | AMA1-RON2 inh | RE007 growth inh | AmpC inh no detg | AmpC detergent
Cc1cc(C)c(C)c(S(=O)(=O)ON2C(=O)c3ccccc3C2=O)c1C | -4% | ? | -41% | 56µM*
COc1ccc(N2C(=O)CC(Sc3nc(C)cc(C)c3C#N)C2=O)cc1 (configuration not stated) | 3% | -12% | -16% | 0%
O=C(Cn1c(=O)nc(-c2ccccc2)c2ccccc21)NCc1ccc(Cl)cc1 | · | · | · | -9%
CCCCCn1c(=O)c(F)cn(Cc2ccc(OC)c([N+](=O)[O-])c2)c1=O | 12% | 7% | -1% | -5%
CCN(CC)CCNC(=O)C1CCN(S(=O)(=O)N2CCCCC2)CC1 | 0% | -13% | 0.28µM* | 2%
Cc1nn(-c2ccc(N3CCCC3)nn2)c(C)c1CCC(=O)NCc1ccc(OC(C)C)cc1 | · | · | · | 23%
Oc1ccc(Nc2nc(-c3ccc(Cl)cc3)nc3ccccc23)cc1 | · | · | · | 0%
COc1ccc(-c2cc(C(=O)NCc3ccc(F)cc3)c3c(-c4ccc(F)cc4)[nH]nc3n2)cc1OC | · | · | · | 1%
N#CCC(=O)Nc1ccc(C(=O)OCC(=O)N=c2sccn2Cc2ccccc2Cl)cc1 | 4% | 12% | 10µM* | -14%
COc1ccccc1NC(=O)/C(C#N)=C/c1cccnc1 | 17% | -11% | -29% | ?
CC(C)c1ccc(OCC(=O)Nc2c(Cl)ccc3nsnc23)cc1 | · | · | · | -2%
CCOc1ccc(Nc2nc(C)c(NC(=O)c3cccc(F)c3)c(Nc3ccc(OCC)cc3)n2)cc1 | · | · | · | 17%
CN(C)C(=S)SSC(=S)N(C)C | -2% | 3.2µM* | ? | 79µM*
CCC(Oc1ccccc1)C(=O)Nc1ccccc1C(=O)N1CCOCC1 (configuration not stated) | 18% | 1% | -4% | 5%
CC(Oc1ccccc1)C(=O)NC1C(=O)N2C1SC(C)(C)C2C(=O)O (configuration not stated) | 0% | 9% | ? | 35µM*
Cc1cc(C)cc(NC(=O)Nc2ccc(N3CCCCC3)cc2)c1 | -8% | 2% | 16µM* | 7%
O=C(CC1C(=O)OCCN1Cc1ccccc1)Nc1cccc(Cl)c1 (configuration not stated) | · | · | · | 0%
CC(C)Cc1cc(C(=O)Nc2cccnc2)no1 | -10% | -8% | -5% | ?
Cc1ccccc1Nc1cc(C(=O)NCCCN2CCN(c3cccc(Cl)c3)CC2)c2ccccc2n1 | · | · | · | 0%
Cc1ncc(N=Nc2ccccc2Cl)c(-c2ccccc2)n1 | 25µM* | -20% | 2% | -11%
CC(O)(c1cccc(F)c1)c1nc(-c2ccccc2)cs1 (configuration not stated) | 6% | -29% | · | ·
Cc1ccc(NC(=O)COC(=O)c2ccccc2Nc2ccccc2)cc1 | 14% | 14% | 25µM* | -2%
O=C(COc1ccccc1F)Nc1ccccc1C(=O)NC1CC1 | 21% | -5% | -18% | 1%
Cc1ccccc1C(=O)Nc1ccc(OCc2cc(=O)n3ccccc3n2)cc1 | · | · | · | 26%
Cc1ccc(-c2nc3ccccc3c(=O)n2CCN2CCOCC2)cc1 | 5% | 23% | 2.2µM* | 0%
SMILES | AMA1-RON2 inh | RE007 growth inh | AmpC inh no detg | AmpC detergent
COn1c2c(c3c4no[n+]([O-])c4ccc31)CCCC2 | 1% | -8% | -13% | -1%
Cc1ccc(N2C(=O)CC(Sc3ncccc3C(=O)O)C2=O)cc1 (configuration not stated) | -4% | 1% | 2%[2.29 µM] | -2%
O=[N+]([O-])c1ccc(C=Nc2ccc(Cl)c([N+](=O)[O-])c2)s1 | · | · | -14% | 3%
CC(=O)c1cc(-c2ccccc2)n(CC(=O)Nc2ccc(C)c(C)c2)c1C | 1%[11.6 µM] | 1% | 11µM* | 2%
O=C(/C=C\c1ccco1)c1ccc(NC(=O)c2ccco2)cc1 | -2% | -20% | 6.3µM* | 2%
CCC(C)N1CC23C=CC(O2)C(C(=O)OC)C3C1=O (configuration not stated) | -2% | -2% | 22µM* | 2%
Clc1ccc(/C=N/N2CCCCC2)cc1 | -16% | -1% | -29% | 11%
N#CCC(=O)Nc1ccc(C(=O)OCC(=O)Nc2ccc3ccccc3c2)cc1 | 18% | -3% | 20µM* | 4%

High-throughput results (PubChem BioAssay)
